# Assay results reported in the supplement of paper PMC10849652.
# About 7,900 targets were measured; listed, in parts, are those with a hit and a random draw of the rest. About 0.6% of all pairs of compound and target were hits. Unmarked numbers belong to inactive results.
# Tests used:
# Test in all cases: log2 fold change, soluble protein after heating vs DMSO (PISA); higher = thermal stabilisation; K562 cells, 10 uM, 30 min; active = over 0.2 and 3.5 SD of the protein, either way, in both replicates (recomputed)
# erlotinib = compound: C#Cc1cccc(Nc2ncnc3cc(OCCOC)c(OCCOC)cc23)c1 [erlotinib]
# Method in brief: (§1)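 K562 cells (2×10^6 cells/mL) were treated with 10 μM compound for 30 min, and aliquots were heated for 3 min over 48°C-58°C. Pooled aliquots were extracted in PBS with 0.5% NP-40 at 4°C, and the supernatant after 21,000xg for 90 min was measured by TMTpro 16plex LC-MS/MS with channel sums equalised. Reported thermal stability, relative to control samples and from duplicates, is a log2 fold change.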
# [1] = compound: C/C(=N\NC(=O)C1=CC(=CC=C1)S(=O)(=O)N2CCOCC2)/C3=C(C=CC(=C3)Cl)O
# Method in brief: as §1
# [2] = compound: C1=CC(=C(C=C1Cl)C2=NC3=NC=CN=C3C(=N2)NC4=CC=NC=C4)F
# Method in brief: as §1
# [3] = compound: C1=CC(=CC=C1C2=NC3=C(N2)C=C(C=C3)C(=O)N)OC4=CC=C(C=C4)Cl
# Method in brief: as §1
# [4] = compound: C1=CC2=C(C=CC(=C2)/C=C\3/C(=O)NC(=NCC4=CC=CS4)S3)N=C1
# Method in brief: as §1
# [5] = compound: C1=CC2=NC=CN=C2C=C1/C=C/3\C(=O)NC(=O)S3
# Method in brief: as §1
# [6] = compound: C1=CC=C(C=C1)C2=NC(=C(N2)C3=CC=NC=C3)C4=CC(=C(C=C4)Cl)O
# Method in brief: as §1
# [7] = compound: C1=CC=C2C(=C1)C3=NNC4=CC=CC(=C43)C2=O
# Method in brief: as §1
# [8] = compound: C1CCN(C1)C(=O)NC2=CC=CC(=C2)NC3=NC=C(C(=N3)NCCC4=CN=CN4)Br
# Method in brief: as §1
# [9] = compound: C1CN(CCC1(CC2=CC=C(C=C2)Cl)N)C3=NC=NC4=C3C=CN4
# Method in brief: as §1
# IRAK-1-4 Inhibitor I = compound: C1COCCN1CCN2C3=CC=CC=C3N=C2NC(=O)C4=CC(=CC=C4)[N+](=O)[O-] [IRAK-1-4 Inhibitor I]
# Method in brief: as §1
# ibrutinib = compound: C=CC(=O)N1CCC[C@@H](n2nc(-c3ccc(Oc4ccccc4)cc3)c3c(N)ncnc32)C1 [ibrutinib]
# Method in brief: as §1
# [10] = compound: CC(=O)c1cnc2ccc(-c3cc(Cl)c(O)c(Cl)c3)nc2c1N[C@H]1CC[C@H](CN(C)C)CC1
# Method in brief: as §1
# ralimetinib = compound: CC(C)(C)Cn1c(N)nc2ccc(-c3[nH]c(C(C)(C)C)nc3-c3ccc(F)cc3)nc21 [ralimetinib]
# Method in brief: as §1
# [11] = compound: CC(C)(O)CC(=O)NCCn1ccc2ncnc(Nc3ccc(Oc4cccc(C(F)(F)F)c4)c(Cl)c3)c21
# Method in brief: as §1
# [12] = compound: CC(C)C1=C2N=C(C=C(N2N=C1)NCC3=CC=CC=C3)NCCCCCCN
# Method in brief: as §1
# [13] = compound: CC(C)C[C@@H](C=O)NC(=O)[C@H](CC(C)C)NC(=O)[C@H](CC(C)C)NC(=O)OCc1ccccc1
# Method in brief: as §1
# pinometostat = compound: CC(C)N(C[C@H]1O[C@@H](n2cnc3c(N)ncnc32)[C@H](O)[C@@H]1O)[C@H]1C[C@@H](CCc2nc3cc(C(C)(C)C)ccc3[nH]2)C1 [pinometostat]
# Method in brief: as §1
# [14] = compound: CC1=C(C(CC(=O)N1)C2=CC=C(C=C2)C(F)(F)F)C(=O)NC3=C(C=C4C(=C3)C=NN4)F
# Method in brief: as §1
# [15] = compound: CC1=C(C2=C(C=C1)C(=O)C3=CC=CC=C3N2CCCN)C
# Method in brief: as §1
# Sequence of UniProt O75909 (O75909 whole entry, looked up): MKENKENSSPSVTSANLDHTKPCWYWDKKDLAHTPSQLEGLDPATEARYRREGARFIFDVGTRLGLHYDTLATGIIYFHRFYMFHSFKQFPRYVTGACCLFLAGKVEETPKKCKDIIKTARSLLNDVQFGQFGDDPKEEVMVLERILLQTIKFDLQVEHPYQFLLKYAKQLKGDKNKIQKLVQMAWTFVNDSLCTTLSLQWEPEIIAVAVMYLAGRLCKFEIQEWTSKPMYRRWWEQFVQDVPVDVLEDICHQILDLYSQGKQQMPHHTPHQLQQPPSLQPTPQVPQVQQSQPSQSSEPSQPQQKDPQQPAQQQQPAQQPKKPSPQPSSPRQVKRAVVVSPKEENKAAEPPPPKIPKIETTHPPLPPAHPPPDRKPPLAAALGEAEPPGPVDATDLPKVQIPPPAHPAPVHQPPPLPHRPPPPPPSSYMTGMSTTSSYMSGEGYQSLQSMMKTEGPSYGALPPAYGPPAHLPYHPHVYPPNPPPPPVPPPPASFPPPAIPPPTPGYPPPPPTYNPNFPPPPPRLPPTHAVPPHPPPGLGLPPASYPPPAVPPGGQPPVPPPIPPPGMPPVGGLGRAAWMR
# Sequence of UniProt Q8IX12 (Q8IX12 whole entry, looked up): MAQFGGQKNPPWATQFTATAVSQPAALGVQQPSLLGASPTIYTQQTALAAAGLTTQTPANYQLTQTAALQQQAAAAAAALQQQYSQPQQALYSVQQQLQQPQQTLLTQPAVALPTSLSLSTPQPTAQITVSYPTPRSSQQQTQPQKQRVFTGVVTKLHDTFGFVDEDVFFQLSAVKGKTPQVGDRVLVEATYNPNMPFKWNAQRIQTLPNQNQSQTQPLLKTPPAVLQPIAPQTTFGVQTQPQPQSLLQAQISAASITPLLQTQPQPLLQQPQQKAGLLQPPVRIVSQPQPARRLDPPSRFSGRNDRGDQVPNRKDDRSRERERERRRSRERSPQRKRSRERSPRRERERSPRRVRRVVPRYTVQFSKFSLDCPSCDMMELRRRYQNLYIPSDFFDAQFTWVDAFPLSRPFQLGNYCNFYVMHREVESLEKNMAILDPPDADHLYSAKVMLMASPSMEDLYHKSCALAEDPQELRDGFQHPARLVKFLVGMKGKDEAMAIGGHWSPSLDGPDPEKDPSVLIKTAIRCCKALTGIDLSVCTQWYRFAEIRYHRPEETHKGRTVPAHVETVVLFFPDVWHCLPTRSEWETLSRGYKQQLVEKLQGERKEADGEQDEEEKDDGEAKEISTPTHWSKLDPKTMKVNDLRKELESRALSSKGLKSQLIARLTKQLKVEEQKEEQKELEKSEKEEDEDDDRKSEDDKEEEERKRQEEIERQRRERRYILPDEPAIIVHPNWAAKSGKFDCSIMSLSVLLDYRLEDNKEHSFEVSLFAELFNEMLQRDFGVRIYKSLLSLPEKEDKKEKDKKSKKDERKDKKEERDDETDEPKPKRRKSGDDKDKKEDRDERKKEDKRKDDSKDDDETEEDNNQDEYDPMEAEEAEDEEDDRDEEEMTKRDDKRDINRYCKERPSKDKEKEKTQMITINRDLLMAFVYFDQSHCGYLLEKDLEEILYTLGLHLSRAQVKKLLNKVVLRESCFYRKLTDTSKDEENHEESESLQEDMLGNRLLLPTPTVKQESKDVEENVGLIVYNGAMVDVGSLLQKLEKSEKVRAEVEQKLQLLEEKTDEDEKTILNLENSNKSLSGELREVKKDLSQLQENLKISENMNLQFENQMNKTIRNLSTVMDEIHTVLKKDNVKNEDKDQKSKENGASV
# Sequence of UniProt P67870 (P67870 whole entry, looked up): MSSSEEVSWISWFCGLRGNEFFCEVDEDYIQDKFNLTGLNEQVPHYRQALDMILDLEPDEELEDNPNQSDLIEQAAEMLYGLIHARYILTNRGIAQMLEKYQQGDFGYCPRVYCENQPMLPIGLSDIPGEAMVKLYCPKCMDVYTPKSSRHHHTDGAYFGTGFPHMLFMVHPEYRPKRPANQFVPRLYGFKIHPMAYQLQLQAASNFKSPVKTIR
# Sequence of UniProt Q8IWV2 (Q8IWV2 whole entry, looked up): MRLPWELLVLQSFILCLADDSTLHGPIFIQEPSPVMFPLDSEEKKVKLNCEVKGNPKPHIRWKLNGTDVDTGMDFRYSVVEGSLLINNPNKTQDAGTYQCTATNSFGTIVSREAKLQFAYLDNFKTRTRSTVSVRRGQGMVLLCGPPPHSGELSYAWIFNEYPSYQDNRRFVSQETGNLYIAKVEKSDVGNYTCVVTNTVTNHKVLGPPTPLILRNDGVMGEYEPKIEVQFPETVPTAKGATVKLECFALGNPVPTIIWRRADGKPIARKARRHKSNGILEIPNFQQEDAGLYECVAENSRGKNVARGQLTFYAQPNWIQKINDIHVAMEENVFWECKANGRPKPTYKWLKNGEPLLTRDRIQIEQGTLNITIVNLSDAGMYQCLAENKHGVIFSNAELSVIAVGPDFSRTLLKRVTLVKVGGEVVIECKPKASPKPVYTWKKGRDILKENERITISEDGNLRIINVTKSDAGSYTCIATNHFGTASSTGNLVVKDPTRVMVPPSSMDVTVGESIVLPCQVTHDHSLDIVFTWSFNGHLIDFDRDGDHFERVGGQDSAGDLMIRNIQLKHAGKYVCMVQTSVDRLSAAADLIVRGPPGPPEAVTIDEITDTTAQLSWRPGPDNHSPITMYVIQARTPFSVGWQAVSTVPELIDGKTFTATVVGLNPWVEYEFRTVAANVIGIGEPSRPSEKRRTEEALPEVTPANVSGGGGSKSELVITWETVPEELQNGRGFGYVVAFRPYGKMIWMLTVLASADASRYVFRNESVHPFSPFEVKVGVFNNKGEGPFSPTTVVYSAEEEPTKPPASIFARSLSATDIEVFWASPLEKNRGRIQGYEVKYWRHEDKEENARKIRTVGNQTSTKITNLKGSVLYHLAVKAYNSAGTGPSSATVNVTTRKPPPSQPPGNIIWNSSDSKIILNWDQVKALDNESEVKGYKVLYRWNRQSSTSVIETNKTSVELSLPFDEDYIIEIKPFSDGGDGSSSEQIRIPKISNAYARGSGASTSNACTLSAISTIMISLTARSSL
# Sequence of UniProt Q16630 (Q16630 whole entry, looked up): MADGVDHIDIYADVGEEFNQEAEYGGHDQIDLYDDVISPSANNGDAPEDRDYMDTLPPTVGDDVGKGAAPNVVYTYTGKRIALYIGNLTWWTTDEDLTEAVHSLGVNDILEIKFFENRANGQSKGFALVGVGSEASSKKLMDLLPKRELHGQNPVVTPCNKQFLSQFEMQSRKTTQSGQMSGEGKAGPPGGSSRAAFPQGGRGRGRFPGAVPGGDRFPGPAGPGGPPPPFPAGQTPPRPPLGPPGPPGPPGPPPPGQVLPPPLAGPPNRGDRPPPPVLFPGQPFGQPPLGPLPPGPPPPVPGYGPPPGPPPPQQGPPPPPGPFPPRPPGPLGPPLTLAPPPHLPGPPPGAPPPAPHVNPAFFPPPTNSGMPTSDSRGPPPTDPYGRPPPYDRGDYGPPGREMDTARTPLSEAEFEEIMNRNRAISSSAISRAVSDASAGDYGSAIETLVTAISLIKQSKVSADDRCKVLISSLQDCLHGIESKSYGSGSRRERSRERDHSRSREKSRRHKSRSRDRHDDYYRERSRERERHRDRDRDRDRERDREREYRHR
# Sequence of UniProt Q7KZN9 (Q7KZN9 whole entry, looked up): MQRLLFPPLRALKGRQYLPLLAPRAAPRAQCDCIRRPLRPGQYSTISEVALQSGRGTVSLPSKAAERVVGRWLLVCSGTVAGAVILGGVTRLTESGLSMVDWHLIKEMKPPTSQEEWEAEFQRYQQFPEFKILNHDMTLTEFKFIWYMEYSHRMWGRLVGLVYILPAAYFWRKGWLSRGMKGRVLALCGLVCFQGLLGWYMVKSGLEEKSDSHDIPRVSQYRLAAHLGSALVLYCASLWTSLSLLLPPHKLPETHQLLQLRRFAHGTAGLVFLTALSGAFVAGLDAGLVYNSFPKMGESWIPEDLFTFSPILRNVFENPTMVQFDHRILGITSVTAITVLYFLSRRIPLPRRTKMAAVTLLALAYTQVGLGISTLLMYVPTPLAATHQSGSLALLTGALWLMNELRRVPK
# Sequence of UniProt P14854 (P14854 whole entry, looked up): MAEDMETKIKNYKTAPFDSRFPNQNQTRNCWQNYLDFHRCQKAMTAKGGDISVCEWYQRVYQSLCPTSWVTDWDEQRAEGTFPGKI
# Sequence of UniProt P20674 (P20674 whole entry, looked up): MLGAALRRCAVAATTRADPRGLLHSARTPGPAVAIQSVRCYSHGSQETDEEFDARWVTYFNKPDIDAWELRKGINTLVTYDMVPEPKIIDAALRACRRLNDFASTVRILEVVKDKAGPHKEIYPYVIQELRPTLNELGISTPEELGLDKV
# Sequence of UniProt Q96JB5 (Q96JB5 whole entry, looked up): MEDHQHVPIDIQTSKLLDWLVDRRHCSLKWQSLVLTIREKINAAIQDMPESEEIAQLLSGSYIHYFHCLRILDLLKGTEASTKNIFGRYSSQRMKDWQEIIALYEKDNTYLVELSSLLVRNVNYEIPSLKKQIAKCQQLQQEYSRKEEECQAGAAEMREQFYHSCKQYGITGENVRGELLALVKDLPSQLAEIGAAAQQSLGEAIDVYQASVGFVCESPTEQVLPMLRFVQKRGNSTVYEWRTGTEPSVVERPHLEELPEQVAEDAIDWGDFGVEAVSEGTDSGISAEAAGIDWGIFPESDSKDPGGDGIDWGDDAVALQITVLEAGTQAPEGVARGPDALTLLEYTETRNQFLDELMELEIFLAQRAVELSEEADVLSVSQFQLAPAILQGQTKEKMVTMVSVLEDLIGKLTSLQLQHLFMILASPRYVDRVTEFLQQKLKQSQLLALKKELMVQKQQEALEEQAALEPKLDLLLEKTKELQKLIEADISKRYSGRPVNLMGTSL
Target,log2 fold change (erlotinib),log2 fold change [1],log2 fold change [2],log2 fold change [3],log2 fold change [4],log2 fold change [5],log2 fold change [6],log2 fold change [7],log2 fold change [8],log2 fold change [9],log2 fold change (IRAK-1-4 Inhibitor I),log2 fold change (ibrutinib),log2 fold change [10],log2 fold change (ralimetinib),log2 fold change [11],log2 fold change [12],log2 fold change [13],log2 fold change (pinometostat),log2 fold change [14],log2 fold change [15]
CCNK isoform 4 (UniProt O75909),0.079,0.006,-0.138,-0.016,-0.126,-0.013,-0.068,-0.077,0.047,-0.126,-0.143,0.02,-0.058,0.031,-0.007,-0.008,0.045,0.15,-0.046,-0.047
C4A (UniProt P0C0L4),-0.117,-0.05,0.024,0.078,0.12,-0.032,0.002,-0.132,0.072,0.104,0.017,0.08,-0.01,-0.083,0.226,0.111,0.01,-0.11,0.086,-0.192
CPD (UniProt O75976),-0.025,-0.08,0.009,0.028,0.055,0.011,-0.007,-0.041,-0.045,0.008,-0.011,-0.018,-0.015,-0.03,-0.058,-0.126,0.077,0.002,0.04,-0.019
CASP2 (UniProt P42575),0.069,-0.007,0.056,-0.011,0.054,-0.025,-0.011,0.028,0.004,-0.053,0.017,0.027,0,-0.074,-0.073,-0.082,0.072,-0.013,-0.016,0.091
COX15 (UniProt Q7KZN9),-0.01,-0.008,0.067,-0.008,0.03,0.145,-0.009,-0.019,0.01,0.057,0.022,-0.04,0.027,-0.03,-0.036,-0.04,0.001,-0.022,-0.004,0.008
CCAR1 (UniProt Q8IX12),0.052,0.057,-0.002,0.014,0.071,0.039,-0.021,0.024,0.027,-0.085,0.002,0.003,-0.039,-0.012,-0.103,-0.168,0.006,-0.009,-0.03,0.209
CSNK2B (UniProt P67870),-0.021,-0.024,-0.017,-0.007,0.123,0.324 (active),0.031,0.084,-0.031,-0.023,-0.003,-0.014,0.266 (active),-0.006,-0.021,-0.087,-0.003,0.044,0.022,0.096
COX6B1 (UniProt P14854),0.027,0.011,0.247,-0.045,0.118,0.048,0,-0.037,-0.003,-0.019,-0.046,-0.038,-0.013,-0.144,-0.103,0.038,-0.01,0.017,0.045,0.103
COX5A (UniProt P20674),-0.005,-0.05,0.104,0.052,0.045,0.016,0.183,0.051,-0.026,-0.081,0.041,0.008,-0.09,-0.053,-0.103,0.058,-0.069,-0.042,0.041,0.122
CNTN4 (UniProt Q8IWV2),0.284,-0.641 (active),0.012,0.018,0.179,-0.095,0.05,0.097,-0.097,0.194,0.049,0.023,0.065,0.025,-0.108,0.195,0.044,-0.027,-0.014,0.137
CPSF1 (UniProt Q10570),-0.004,-0.057,-0.108,0.039,-0.012,0.02,-0.062,-0.045,0.041,-0.037,-0.006,-0.007,0.064,0,0.036,-0.009,0.075,0.142,0,-0.093
CHCHD1 (UniProt Q96BP2),-0.034,-0.007,-0.048,0.027,-0.135,-0.003,-0.057,0.039,0.022,-0.091,-0.071,0.119,-0.009,-0.117,0.026,-0.027,0.037,-0.021,0.08,-0.19
CPSF6 isoform 2 (UniProt Q16630),0.023,0.079,-0.072,0.122,-0.04,-0.026,-0.002,-0.016,-0.021,-0.135,-0.047,0,-0.599 (active),-0.017,0.02,-0.029,-0.053,0.004,-0.042,0.195
CDK5RAP3 isoform 4 (UniProt Q96JB5),0.089,0.027,0.042,-0.017,0.01,0.023,0.033,0.041,-0.003,-0.068,-0.051,-0.068,-0.005,-0.015,-0.062,-0.056,-0.002,0.017,-0.031,0.009
CPSF7 isoform 3 (UniProt Q8N684),-0.035,0.054,-0.015,0.041,-0.001,0.005,0.01,-0.005,-0.035,-0.016,-0.037,0,-0.242 (active),0.003,-0.002,0.02,-0.045,-0.028,-0.016,0.236 (active)
CMTR1 (UniProt Q8N1G2),-0.005,0.105,0.031,0.013,0.048,0.012,0.012,0.036,0.01,0.018,-0.007,-0.011,-0.014,-0.026,-0.024,-0.011,-0.002,-0.029,-0.007,0.169
